Test results taken from PubChem BioAssay AID720518 (National Center for Advancing Translational Sciences (NCATS), 2013).
Inconclusive results are not listed. Activity calls are given as the source filed them. Calls follow the shape of the full dose curve.

Experiment: qHTS for Inhibitors of Cell Surface uPA Generation: Wild-type Protective Antigen (WT-PrAg) Counterscreen for Cherry-picked Compounds; also: 0% is about no effect
Settings: cells, WT protective antigen toxicity counterscreen; series mostly up to 115 µM; activity (protection): at the top concentration

Row | SMILES | activity (protection)
1 | COC(/C=C/Nc1ccc(Cl)cc1)=C(C#N)C#N | 0.456% (inactive)
2 | COC(=O)CCSCC(=O)N1N=C(c2ccc(OC)cc2)CC1c1cccc(OC)c1OC (stereo not given) | -2.08% (inactive)
3 | CC1(C(=O)OCC(=O)Nc2ccc(Cl)cn2)CC1(Cl)Cl (stereo not given) | 5.25% (inactive)
4 | COc1ccc(OC)c(S(=O)(=O)N2CCC(NC(=O)c3ccccc3)CC2)c1 | 0.873% (inactive)
5 | COc1ccc(C2=NOC(CNC(N)=S)C2)cc1 (stereo not given) | -1.29% (inactive)
6 | Fc1ccc(N2CCN(c3nc(CN4CCOCC4)nc4scc(-c5ccccc5)c34)CC2)cc1 | -1.42% (inactive)
7 | C=CCn1c(=O)c(C(=O)NCCc2ccc(Cl)cc2)c(O)c2cc(OC)c(OC)cc21 | 1.13% (inactive)
8 | O=C(c1cccc(F)c1)N1CCN(Cc2cccc(Br)c2)CC1 | -1.52% (inactive)
9 | CC1(C)CC(=O)C([N+](=O)[O-])=C(NCCCC(=O)O)C1 | 1.57% (inactive)
10 | CCN(CC)c1ccc(C=NCCc2ccc(S(N)(=O)=O)cc2)cc1 | -1.25% (inactive)
11 | CCCC1=NN(C(=O)Cc2ccc(OC)cc2)C(O)(C(F)(F)F)C1 (stereo not given) | -0.864% (inactive)
12 | O=C(CC1(O)C(=O)Nc2ccccc21)c1cccc(Br)c1 (stereo not given) | 0.0973% (inactive)
13 | O=C1C=C(NNC(=O)c2ccncc2)CC(c2ccccc2)C1 (stereo not given) | -0.199% (inactive)
14 | C[C@@]12C(=O)N(CC3CCCO3)CC(=O)N1[C@H]1c3cc(Cl)ccc3OC[C@@H]1[C@@H]2c1ccccc1 (stereo not given in full) | -2.18% (inactive)
15 | COc1ccc(-c2cc3nc(C)cc(-c4ccc(OC)cc4)n3n2)cc1 | -1.24% (inactive)
16 | COc1ccc(Cc2nnc(Nc3ccc(C)cc3)o2)cc1OC | -0.388% (inactive)
17 | CN1CCN(C2=Nc3ccccc3Oc3ccc(Cl)cc32)CC1 | -0.292% (inactive)
18 | COc1cc(F)ccc1S(=O)(=O)n1c(C)nc2ccccc21 | 3.9% (inactive)
19 | CCC(=O)N(Cc1cc2ccc(C)cc2[nH]c1=O)c1ccccc1OC | -0.972% (inactive)
20 | O=C1OCC/C1=C\c1ccc(O)cc1 | -1.6% (inactive)

Row | SMILES | activity (protection)
21 | Cc1cc(C)n(-c2cc(C(=O)O)cc(C(=O)O)c2)n1 | -0.913% (inactive)
22 | CC1CCCN(C(=O)c2ccc(-c3ccccc3Cl)o2)C1 (stereo not given) | -2.52% (inactive)
23 | CCC(NC(=O)Cc1c(C)c2c(cc(C)c3c(C)c(C)oc32)oc1=O)C(=O)O (stereo not given) | -2.27% (inactive)
24 | O=C(NNC(=O)c1ccc2ccccc2c1)Nc1ccc(F)cc1 | 1.47% (inactive)
25 | CC(=O)Nc1nc2ccccc2[nH]1 | 0.0855% (inactive)
26 | Cc1c([N+](=O)[O-])c2ccc(O)cc2n1-c1ccccc1 | 11.1% (inactive)
27 | CCCCNc1c(-c2ccc(-c3cccc(Cl)c3)cc2)nc2ccccn12 | -2.18% (inactive)
28 | Clc1ccc(C2=NN=C3COc4ccccc4N3C2)cc1 | -1.44% (inactive)
29 | Brc1ccsc1/C=N/Nc1ccccc1 | 3.32% (inactive)
30 | Cc1ccc(-c2cc(C(=O)NCC3CCCO3)no2)cc1 (stereo not given) | -2.27% (inactive)
31 | Cc1ccc(S(=O)(=O)Nc2nc(C)cc(N/N=C/c3ccc(O)cc3)n2)cc1 | -1.92% (inactive)
32 | CN(CCCNC(=O)Cn1cccc1C(=O)c1ccccc1)C1CCCCC1 | -2.26% (inactive)
33 | CCOC(=O)CN1C(=O)N[C@@H](c2ccco2)C(C(=O)OC)=C1C | -1.93% (inactive)
34 | Cc1ccc(C(CC(=O)N2CCCC2)c2ccccc2)c(O)c1 (stereo not given) | -0.548% (inactive)
35 | CC1=CC(C)C(C[N+]2(C)CCCCC2)C(C)C1 (stereo not given) | -0.96% (inactive)
36 | CC1CCCCN1C(=O)CSc1nc2ncccc2[nH]1 (stereo not given) | -1.11% (inactive)
37 | COc1cc(SC)ccc1C(=O)OCc1nc2ccsc2c(=O)[nH]1 | 0.671% (inactive)
38 | Cc1cc(C)n(C(=O)c2cccc([N+](=O)[O-])c2)n1 | -1.85% (inactive)
39 | O=C(O)CSc1nnc(COc2ccccc2)n1-c1ccccc1 | -0.315% (inactive)
40 | CN(C)S(=O)(=O)c1cccc(C(=O)OCC(=O)NCc2ccc3c(c2)OCO3)c1 | -0.183% (inactive)
